JMJD2A Tudor = blocks the human JMJD2A Tudor domain; AlphaScreen JMJD2A-Tudor / H3K4me3 peptide binding; Potency, µM (doses to about 114 µM), for the others: at the highest dose activity change, negative = inhibition, actives largely listed as inhibitors; 4.4% of 390,000 active; AID 504339; note: potency is the fitted concentration of half-maximal effect; % is set by controls: 0 for no effect and ±100 for the full control effect; nearly all actives have a fitted effect of over 50% in size
HP1b chromo inh = HP1-beta chromodomain-methylated histone interaction inhibition; P83916; AlphaScreen HP1-beta / biotin-H3K9me3 peptide binding; Potency, µM (doses to about 114 µM), for the others: top-dose activity change, negative = inhibition, usual class: inhibitors; 0.56% of 390,000 active; AID 540317; note: potency is the fitted concentration of half-maximal effect; nearly all actives have a fitted effect of over 70% in size
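Compound inhibition of the preformed complex between 50 nM HP1-beta and 50 nM biotinylated H3K9me3 peptide was read by AlphaScreen. Buffer was PBS pH 7.4 with 0.01% Tween-20. Incubations ran 30 min at room temperature, with 10 ug/mL donor/acceptor beads.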
GCN5L2 inh = GCN5L2 (KAT2A) acetyltransferase inhibition | Q92830 | GCN5L2 HAT assay, ThioGlo1 CoA-SH fluorescence | Potency, µM (highest dose often 58.9 µM), without a hit: at the highest dose activity change, negative = inhibition, hits mostly inhibitors | 0.21% of 390,000 active | AID 504327; note: potency is the fitted concentration of half-maximal effect; % is set by controls: 0 for no effect and ±100 for the full control effect
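Free CoA generated was detected with ThioGlo1 (50uM) fluorescence at Ex340nm/Em540nm, read immediately and after 20 min at room temperature. Enzyme, 20 nM in HEPES pH 7.5 buffer, saw compounds 15 min before adding 75uM H3(1-25) peptide and 70uM acetyl-CoA.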
PLK1 PBD block = inhibitors of human PLK1 polo-box domain binding; P53350; Plk1 PBD binding of FITC phosphopeptide, fluorescence polarization; Potency, µM, inactives show max response, negative = inhibition, hits mostly inhibitors; 2.8% of 360,000 active; note: potency is the fitted concentration of half-maximal effect; series mostly up to about 57 µM; % is set by controls: 0 for no effect and ±100 for the full control effect; nearly all actives have a fitted effect of over 65% in size
Target sequence (P53350 whole entry, looked up, the tested form may be a part): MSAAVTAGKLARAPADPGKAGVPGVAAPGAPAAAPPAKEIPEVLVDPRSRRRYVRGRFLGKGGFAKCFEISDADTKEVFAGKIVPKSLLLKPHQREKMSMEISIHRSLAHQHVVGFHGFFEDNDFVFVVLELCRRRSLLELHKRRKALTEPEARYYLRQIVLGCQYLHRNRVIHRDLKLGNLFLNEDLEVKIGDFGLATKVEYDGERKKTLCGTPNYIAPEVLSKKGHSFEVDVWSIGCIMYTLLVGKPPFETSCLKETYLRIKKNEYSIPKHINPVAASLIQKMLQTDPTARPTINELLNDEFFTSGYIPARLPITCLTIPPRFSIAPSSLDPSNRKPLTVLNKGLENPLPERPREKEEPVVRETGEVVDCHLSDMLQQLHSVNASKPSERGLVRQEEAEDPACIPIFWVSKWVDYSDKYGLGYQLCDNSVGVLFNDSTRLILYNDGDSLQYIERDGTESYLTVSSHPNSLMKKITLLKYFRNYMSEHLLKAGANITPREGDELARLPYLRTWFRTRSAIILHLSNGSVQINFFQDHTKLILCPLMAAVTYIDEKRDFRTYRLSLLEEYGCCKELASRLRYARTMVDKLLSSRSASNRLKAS
BAZ2B block = BAZ2B (human) inhibition; Potency, µM (doses to about 114 µM), inactives show top-dose activity change, negative = inhibition, most hits filed as inhibitors; 4.4% of 360,000 active; AlphaScreen BAZ2B-H3K14Ac peptide displacement; Q9UIF8; note: potency is the fitted concentration of half-maximal effect; % is set by controls: 0 for no effect and ±100 for the full control effect; nearly all actives have a fitted effect of over 60% in size
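BAZ2B (50 nM) with biotin-H3(5-23)K14Ac peptide (50 nM) in PBS pH 7.4, 0.01% Tween-20, preformed 30 min, then compound 30 min at room temperature; top concentration 110uM. AlphaScreen streptavidin donor/nickel chelate acceptor beads (10 ug/mL final), 20 min dark, signal read.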
PI5P4K alpha inh = inhibitors of human PI5P4K alpha; max response, %; P48426; 1.2% of 330,000 active; PI5P4Kalpha enzyme, ADP-Glo luminescence, 60 min; stronger effect = lower value; active = max response of -50% or lower; inconclusive = between -30% and -50%; inactive = -30% or higher; note: value at the top dose of about 77 µM; % is set by controls: 0 for no effect and ±100 for the full control effect
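qHTS, 1536-well: enzyme/substrate mix, compound by pin tool, 5 microM ATP final; RT 60 min; ADP-Glo reagents 1 (45 min) then 2 (30 min); luminescence.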
* hit, by the source's call; ? = inconclusive; . = no result shown; [ ] = another dose, or the depositor's remark. This is a sample that favours compounds with a hit; in the whole collection about 7% have one here. Unless noted, calls come from the whole dose curve; as a rule, active = well fitted curve in the direction sought with a large enough effect; inconclusive = small, poorly fitted or top-dose-only effect, or another doubt; inactive = no such curve, though single readings can be large; an effect the other way counts as inactive or inconclusive.

SMILES | JMJD2A Tudor | HP1b chromo inh | GCN5L2 inh | PLK1 PBD block | BAZ2B block | PI5P4K alpha inh
CC(=C/C(=O)O)/C=C/c1ccc(Cl)o1 | -8.2%[11.4 µM] | 70.8µM* | -3.1% | ? | 50.1µM* | -14.0
Brc1cc(Cc2nnc(-c3ccccc3)o2)c(Br)s1 | 114.9% | 98.7% | -4.9% | -8.0% | 48.0% | -1.0
Cn1c(=O)c(N)c2c3c(c(Br)ccc31)C(=O)c1ccccc1-2 | -34.2% | 11.8%[57 µM] | -16.5% | 0.597µM* | -33.4% | 1.9
CCCc1c(C(=O)OCC)sc(N)c1C#N | -9.0% | ? | 1.3% | 18.9µM* | ? | -14.6
CCN(CC)C(=S)SCC(=O)Nc1cccc(C(F)(F)F)c1 | 32.9% | 72.9% | . | 0.8% | . | 8.7
COc1cccc2cc(C(=O)NNC(=O)c3ccc(Br)cc3)c(=O)oc12 | 79.4µM* | ? | -6.1% | -26.8% | -7.8% | -12.0
COc1ccccc1/C=N/NC(=O)c1c(-c2ccccc2)noc1C | -16.4% | 27.3% | -5.2% | -1.6% | 28.2% | 7.7
CC(C)N1C(=O)S/C(=C\c2ccc(-c3ccc(Cl)c(C(=O)O)c3)o2)C1=O | 79.4µM* | -10.9% | -22.7% | ? | -33.6% | -29.9
Oc1c(Cl)cc(Cl)cc1C=Nc1ccccc1N1CCCC1 | . | . | -10.1% | . | 44.7µM* | .
Cc1ccc2nc(CN3CCN(C(=O)Nc4cccc(C)c4C)CC3)oc2c1 | 0.0% | 25.6% | 22.7% | . | -2.7% | .
CCOC(=O)C1CCN(C(=S)Nc2ccc(S(N)(=O)=O)cc2)CC1 | ? | ? | 1.5% | 21.2µM* | -3.4% | -0.1
Cc1cc2nn(-c3ccccc3)nc2cc1NC(=O)Cc1ccc(Cl)cc1 | -8.8% | 29.0% | -1.3% | . | -20.2% | .
COc1ccc(C(=O)CC(=O)c2ccc(F)cc2)cc1 | 5.8% | 103.2% | . | -2.1% | . | 4.8
C=CCn1nnnc1-c1cccc(Cl)c1 | -19.5%[11.4 µM] | 4.1% | -0.4% | 26.7µM* | -2.3% | 4.5
Cn1c(C(=O)NCCc2ccccc2)cc(=O)n(C)c1=O | -12.0% | -16.2% | -1.7% | 23.8µM* | -5.2% | 0.9
Cc1cc(NC(=O)C2CCCN(S(=O)(=O)c3cccc4nsnc34)C2)ccc1Br (stereo unspecified) | 0.0% | 35.0% | 0.1% | . | . | .
O=C(Nc1ccccc1Cl)Nc1ccnn1C1CCN(C(=O)CCN2CCCO2)CC1 | -29.0% | 16.6% | -4.2% | -13.0% | -24.5% | 7.2
O=C(c1ccccc1O)N(Cc1cccs1)Cc1cccs1 | -22.4% | . | . | . | . | .
Cc1cc(Cl)c(O)c(-n2nc3ccccc3n2)c1 | -25.0%[11.4 µM] | 17.8% | -3.9% | 23.8µM* | -0.4% | 2.6
COc1cc2c(cc1NS(=O)(=O)c1cccc(C#N)c1)n(C)c(=O)n2C | -30.8% | -13.5% | 21.9% | . | 79.4µM* | .
Cc1ccccc1N1CCN(C2CCCN(C(=O)c3cnsn3)C2)CC1 (stereo unspecified) | -4.0% | 30.6% | -1.4% | -4.5% | -15.7%[57.1 µM] | 7.9
O=C(c1ccc2c(=O)n3c(nc2c1)CCCCC3)N1CCN(c2ccc([N+](=O)[O-])cc2)CC1 | -11.6% | 45.5% | -4.9% | -12.3% | -24.4% | 2.2
CCN(CC)c1ccc(CN(C(=O)Cc2coc3ccc(C)cc23)C2CCS(=O)(=O)C2)cc1 (stereo unspecified) | ? | -16.5% | -14.0% | . | 10µM* | .
O=C(/C=C/c1ccco1)NCC(=O)N/N=C/c1ccc([N+](=O)[O-])cc1 | 14.1µM* | ? | -22.1% | 10.6µM* | ? | -60.5*
COc1cccc(CC(=O)Nc2nc3c(s2)C(=O)CC(C)(C)C3)c1 | -3.5% | 21.1% | -1.5% | -11.3% | -16.0% | -0.2
Cc1ccc2nc(-c3ccc(C#N)cc3)c(Cc3ccccc3C(F)(F)F)n2c1 | . | . | . | 5.0% | . | -7.0
O=C(Cc1ccccc1)NC1CC(=O)N(c2ccccc2)C1 (stereo unspecified) | -2.6% | 12.8% | 1.4% | . | 0.5% | .
CCOc1ccc(NC(=S)NCC(c2cccnc2)N2CCOCC2)cc1 (stereo unspecified) | -10.0% | 5.9% | -1.5% | 26.7µM* | 2.3% | 1.8

Screens from PubChem BioAssay.
